Assay results taken from paper PMC7862700, “An all-to-all approach to the identification of sequence-specific readers for epigenetic DNA modifications on cytosine”.

Assays:
Experiment in all cases: DAPPL (digital affinity profiling via proximity ligation, sequencing); 10 mM Tris-HCl pH 7.5, 50 mM NaCl, 1 mM DTT, 4% glycerol, room temperature, 30 min; GST-TFs on glutathione beads, 16-mer random dsDNA library, 0.1% formaldehyde crosslink after washing; high values mean tight binding
[1] = target: T1, FLI1 (Homo sapiens, UniProt Q01543 1-452); conditions: protein: recombinant; tags: N-terminal GST; dsDNA, one strand shown
T1 sequence: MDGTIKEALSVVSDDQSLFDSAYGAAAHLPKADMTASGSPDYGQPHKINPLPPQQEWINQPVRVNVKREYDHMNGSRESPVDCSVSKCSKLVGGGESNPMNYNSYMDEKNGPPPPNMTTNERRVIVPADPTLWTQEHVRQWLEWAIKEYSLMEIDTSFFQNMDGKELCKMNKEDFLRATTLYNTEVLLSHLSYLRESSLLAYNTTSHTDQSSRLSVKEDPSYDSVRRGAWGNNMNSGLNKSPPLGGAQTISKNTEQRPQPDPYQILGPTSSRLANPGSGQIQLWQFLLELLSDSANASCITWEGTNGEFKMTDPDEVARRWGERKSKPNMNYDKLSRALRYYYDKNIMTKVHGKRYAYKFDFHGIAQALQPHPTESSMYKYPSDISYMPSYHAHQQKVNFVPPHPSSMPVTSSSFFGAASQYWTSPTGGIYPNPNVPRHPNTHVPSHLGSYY
How it was run: (§1)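 Binding signal is defined as a hexamer's read frequency for one factor over its frequency for the tag-only sample. To obtain reads, GST-fused human transcription factors were expressed in yeast, captured on glutathione beads, barcoded with DNA and pooled with that sample. Pools met 200 nmole of a 16-mer random double-stranded DNA library in Tris/NaCl/DTT/glycerol buffer for 30 min at room temperature before washing, 0.1% formaldehyde crosslinking, proximity ligation (BsaI/T4 ligase, 1 h, 37 °C), PCR and Illumina NextSeq500 sequencing.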

[2] = target: T2, ELK1 (Homo sapiens, UniProt P19419 1-428); conditions: protein: recombinant; tags: N-terminal GST; dsDNA, one strand shown
T2 sequence: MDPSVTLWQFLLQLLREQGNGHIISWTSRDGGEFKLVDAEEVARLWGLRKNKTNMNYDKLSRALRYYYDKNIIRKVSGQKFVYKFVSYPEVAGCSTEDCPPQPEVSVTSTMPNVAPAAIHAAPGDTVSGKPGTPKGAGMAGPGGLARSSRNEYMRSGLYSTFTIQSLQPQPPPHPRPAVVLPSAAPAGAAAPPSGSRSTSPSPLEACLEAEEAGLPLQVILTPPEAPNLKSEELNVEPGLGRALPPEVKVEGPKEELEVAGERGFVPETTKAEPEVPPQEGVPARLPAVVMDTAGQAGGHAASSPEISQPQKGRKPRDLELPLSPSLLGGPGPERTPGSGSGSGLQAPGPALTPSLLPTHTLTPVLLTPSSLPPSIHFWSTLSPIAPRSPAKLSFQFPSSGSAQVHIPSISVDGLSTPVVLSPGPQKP
How it was run: as §1

[3] = target: T3, GABPA (Homo sapiens, UniProt Q06546 1-454); conditions: protein: recombinant; tags: N-terminal GST; dsDNA, one strand shown
T3 sequence: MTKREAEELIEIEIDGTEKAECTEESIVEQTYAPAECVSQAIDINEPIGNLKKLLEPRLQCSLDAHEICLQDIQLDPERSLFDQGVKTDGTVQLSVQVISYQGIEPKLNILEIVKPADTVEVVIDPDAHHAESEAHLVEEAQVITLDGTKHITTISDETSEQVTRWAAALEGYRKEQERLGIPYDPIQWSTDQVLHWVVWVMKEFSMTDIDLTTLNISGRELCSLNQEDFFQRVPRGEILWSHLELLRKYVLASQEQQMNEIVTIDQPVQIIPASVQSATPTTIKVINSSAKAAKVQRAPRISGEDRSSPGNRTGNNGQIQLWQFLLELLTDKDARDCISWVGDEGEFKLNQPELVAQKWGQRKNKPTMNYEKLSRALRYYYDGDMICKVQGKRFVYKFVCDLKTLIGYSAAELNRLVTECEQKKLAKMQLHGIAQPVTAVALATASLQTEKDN
How it was run: as §1

[4] = target: T4, ERG (Homo sapiens, UniProt P11308 1-479); conditions: protein: recombinant; tags: N-terminal GST; dsDNA, one strand shown
T4 sequence: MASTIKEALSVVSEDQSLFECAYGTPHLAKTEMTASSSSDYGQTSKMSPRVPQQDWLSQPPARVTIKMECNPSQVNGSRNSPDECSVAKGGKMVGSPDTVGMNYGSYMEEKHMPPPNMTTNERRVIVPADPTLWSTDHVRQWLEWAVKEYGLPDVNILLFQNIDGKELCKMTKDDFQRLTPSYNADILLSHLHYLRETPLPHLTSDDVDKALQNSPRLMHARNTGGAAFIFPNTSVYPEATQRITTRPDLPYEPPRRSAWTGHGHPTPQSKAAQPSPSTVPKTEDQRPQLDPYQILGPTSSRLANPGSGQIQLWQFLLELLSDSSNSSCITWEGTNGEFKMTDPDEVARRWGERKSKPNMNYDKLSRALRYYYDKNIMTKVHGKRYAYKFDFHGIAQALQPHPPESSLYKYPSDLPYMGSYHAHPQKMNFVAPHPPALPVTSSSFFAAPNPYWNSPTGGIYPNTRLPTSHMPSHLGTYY
How it was run: as §1

[5] = target: ELF1 (Homo sapiens, UniProt P32519 1-619); conditions: protein: recombinant; tags: N-terminal GST; dsDNA, one strand shown
ELF1, sequence (P32519 whole entry): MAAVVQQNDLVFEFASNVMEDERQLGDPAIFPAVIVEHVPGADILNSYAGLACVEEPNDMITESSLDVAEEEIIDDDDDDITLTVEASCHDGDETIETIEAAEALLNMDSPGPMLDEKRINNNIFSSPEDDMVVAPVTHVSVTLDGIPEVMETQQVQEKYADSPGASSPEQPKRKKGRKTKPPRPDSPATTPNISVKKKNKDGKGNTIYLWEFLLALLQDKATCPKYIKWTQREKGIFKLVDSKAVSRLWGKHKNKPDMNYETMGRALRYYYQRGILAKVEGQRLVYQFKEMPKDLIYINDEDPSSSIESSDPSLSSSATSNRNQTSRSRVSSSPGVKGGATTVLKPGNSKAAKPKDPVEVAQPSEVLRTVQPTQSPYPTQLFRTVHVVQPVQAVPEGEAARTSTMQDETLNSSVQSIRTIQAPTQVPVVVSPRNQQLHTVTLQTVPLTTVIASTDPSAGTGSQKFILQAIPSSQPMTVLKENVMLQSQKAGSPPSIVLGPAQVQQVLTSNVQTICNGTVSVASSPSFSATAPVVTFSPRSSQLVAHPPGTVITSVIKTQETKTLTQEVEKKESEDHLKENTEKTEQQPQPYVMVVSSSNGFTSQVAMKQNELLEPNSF
How it was run: as §1

[6] = target: T5, EHF (Homo sapiens, UniProt Q9NZC4 1-300); conditions: protein: recombinant; tags: N-terminal GST; dsDNA, one strand shown
T5 sequence: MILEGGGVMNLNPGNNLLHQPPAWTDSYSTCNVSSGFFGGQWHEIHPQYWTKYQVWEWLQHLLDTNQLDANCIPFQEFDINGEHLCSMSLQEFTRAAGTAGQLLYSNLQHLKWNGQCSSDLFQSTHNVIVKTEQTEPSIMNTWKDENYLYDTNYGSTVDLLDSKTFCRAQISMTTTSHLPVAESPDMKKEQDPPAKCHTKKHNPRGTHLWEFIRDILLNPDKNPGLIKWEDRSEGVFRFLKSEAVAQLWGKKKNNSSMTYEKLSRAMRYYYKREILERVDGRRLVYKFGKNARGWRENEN
How it was run: as §1

[7] = target: SPI1 (Homo sapiens, UniProt P17947 1-270); conditions: protein: recombinant; tags: N-terminal GST; dsDNA, one strand shown
How it was run: as §1

[8] = target: SPIB (Homo sapiens, UniProt Q01892 1-262); conditions: protein: recombinant; tags: N-terminal GST; dsDNA, one strand shown
SPIB, sequence (Q01892 whole entry): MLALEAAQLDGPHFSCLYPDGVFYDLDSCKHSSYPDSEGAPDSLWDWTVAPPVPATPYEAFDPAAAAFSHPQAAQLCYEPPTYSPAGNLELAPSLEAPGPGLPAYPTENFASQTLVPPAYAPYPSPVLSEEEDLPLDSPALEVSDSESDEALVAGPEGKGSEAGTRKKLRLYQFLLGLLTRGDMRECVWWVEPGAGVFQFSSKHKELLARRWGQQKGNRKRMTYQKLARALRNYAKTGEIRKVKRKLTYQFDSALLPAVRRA
How it was run: as §1

[9] = target: T6, ELK3 (Homo sapiens, UniProt P41970 1-407); conditions: protein: recombinant; tags: N-terminal GST; dsDNA, one strand shown
T6 sequence: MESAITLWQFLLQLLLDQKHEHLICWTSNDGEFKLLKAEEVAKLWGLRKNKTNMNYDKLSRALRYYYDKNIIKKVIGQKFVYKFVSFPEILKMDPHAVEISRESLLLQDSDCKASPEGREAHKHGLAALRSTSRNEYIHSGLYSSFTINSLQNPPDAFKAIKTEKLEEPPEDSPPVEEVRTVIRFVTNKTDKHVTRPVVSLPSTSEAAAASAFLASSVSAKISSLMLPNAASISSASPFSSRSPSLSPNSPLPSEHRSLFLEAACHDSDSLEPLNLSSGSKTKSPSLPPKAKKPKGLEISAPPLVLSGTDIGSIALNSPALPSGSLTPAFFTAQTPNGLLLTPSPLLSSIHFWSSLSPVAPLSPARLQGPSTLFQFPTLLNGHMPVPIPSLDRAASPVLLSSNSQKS
How it was run: as §1

[10] = target: T7, FEV (Homo sapiens, UniProt Q99581 1-238); conditions: protein: recombinant; tags: N-terminal GST; dsDNA, one strand shown
T7 sequence: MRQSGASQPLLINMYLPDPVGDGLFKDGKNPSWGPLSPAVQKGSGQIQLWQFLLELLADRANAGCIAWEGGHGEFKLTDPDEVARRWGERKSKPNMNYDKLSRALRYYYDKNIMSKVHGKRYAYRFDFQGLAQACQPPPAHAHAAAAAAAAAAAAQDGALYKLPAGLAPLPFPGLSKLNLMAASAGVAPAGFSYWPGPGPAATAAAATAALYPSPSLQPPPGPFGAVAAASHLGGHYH
How it was run: as §1

[11] = target: ETV5 (Homo sapiens, UniProt P41161 1-510); conditions: protein: recombinant; tags: N-terminal GST; dsDNA, one strand shown
ETV5, sequence (P41161 whole entry): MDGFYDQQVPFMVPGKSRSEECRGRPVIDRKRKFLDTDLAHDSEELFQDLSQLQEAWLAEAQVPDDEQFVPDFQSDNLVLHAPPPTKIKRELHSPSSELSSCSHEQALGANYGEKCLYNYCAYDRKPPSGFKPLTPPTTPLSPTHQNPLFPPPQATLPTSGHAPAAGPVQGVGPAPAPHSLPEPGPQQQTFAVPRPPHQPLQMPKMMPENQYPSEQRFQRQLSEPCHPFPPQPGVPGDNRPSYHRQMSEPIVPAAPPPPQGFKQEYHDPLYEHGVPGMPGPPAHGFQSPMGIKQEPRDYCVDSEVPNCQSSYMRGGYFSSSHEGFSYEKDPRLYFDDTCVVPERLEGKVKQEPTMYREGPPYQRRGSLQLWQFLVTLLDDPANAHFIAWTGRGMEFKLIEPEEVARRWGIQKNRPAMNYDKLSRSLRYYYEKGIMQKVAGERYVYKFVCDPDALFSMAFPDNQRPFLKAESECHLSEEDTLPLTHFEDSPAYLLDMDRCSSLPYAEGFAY
How it was run: as §1

[12] = target: HSF1 (Homo sapiens, UniProt Q00613 1-529); conditions: protein: recombinant; tags: N-terminal GST; chain copies: 3; dsDNA, one strand shown
HSF1, sequence (Q00613 whole entry): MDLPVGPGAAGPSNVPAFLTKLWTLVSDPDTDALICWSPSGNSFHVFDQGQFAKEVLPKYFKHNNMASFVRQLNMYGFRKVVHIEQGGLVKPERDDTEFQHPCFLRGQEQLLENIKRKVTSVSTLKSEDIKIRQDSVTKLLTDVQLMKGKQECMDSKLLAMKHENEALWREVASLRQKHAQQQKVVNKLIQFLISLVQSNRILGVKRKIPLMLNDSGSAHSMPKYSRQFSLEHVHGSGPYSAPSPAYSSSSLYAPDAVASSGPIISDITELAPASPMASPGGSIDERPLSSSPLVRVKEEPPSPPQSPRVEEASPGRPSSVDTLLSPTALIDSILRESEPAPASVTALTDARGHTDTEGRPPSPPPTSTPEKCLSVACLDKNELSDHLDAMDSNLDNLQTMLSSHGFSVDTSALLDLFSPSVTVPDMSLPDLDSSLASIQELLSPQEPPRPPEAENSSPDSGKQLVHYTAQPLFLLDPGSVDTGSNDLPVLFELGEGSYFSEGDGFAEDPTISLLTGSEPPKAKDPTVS
How it was run: as §1

[13] = target: T8, SPIC (Homo sapiens, UniProt Q8N5J4 1-248); conditions: protein: recombinant; tags: N-terminal GST; dsDNA, one strand shown
T8 sequence: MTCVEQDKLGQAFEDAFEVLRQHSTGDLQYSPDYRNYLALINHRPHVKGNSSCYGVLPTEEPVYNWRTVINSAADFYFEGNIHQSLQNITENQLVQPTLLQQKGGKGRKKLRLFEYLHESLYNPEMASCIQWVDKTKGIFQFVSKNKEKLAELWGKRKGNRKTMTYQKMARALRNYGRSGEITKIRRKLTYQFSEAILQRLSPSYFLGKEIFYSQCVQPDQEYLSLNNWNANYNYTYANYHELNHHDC
How it was run: as §1

[14] = target: ELF4 (Homo sapiens, UniProt Q99607 1-663); conditions: protein: recombinant; tags: N-terminal GST; dsDNA, one strand shown
ELF4, sequence (Q99607 whole entry): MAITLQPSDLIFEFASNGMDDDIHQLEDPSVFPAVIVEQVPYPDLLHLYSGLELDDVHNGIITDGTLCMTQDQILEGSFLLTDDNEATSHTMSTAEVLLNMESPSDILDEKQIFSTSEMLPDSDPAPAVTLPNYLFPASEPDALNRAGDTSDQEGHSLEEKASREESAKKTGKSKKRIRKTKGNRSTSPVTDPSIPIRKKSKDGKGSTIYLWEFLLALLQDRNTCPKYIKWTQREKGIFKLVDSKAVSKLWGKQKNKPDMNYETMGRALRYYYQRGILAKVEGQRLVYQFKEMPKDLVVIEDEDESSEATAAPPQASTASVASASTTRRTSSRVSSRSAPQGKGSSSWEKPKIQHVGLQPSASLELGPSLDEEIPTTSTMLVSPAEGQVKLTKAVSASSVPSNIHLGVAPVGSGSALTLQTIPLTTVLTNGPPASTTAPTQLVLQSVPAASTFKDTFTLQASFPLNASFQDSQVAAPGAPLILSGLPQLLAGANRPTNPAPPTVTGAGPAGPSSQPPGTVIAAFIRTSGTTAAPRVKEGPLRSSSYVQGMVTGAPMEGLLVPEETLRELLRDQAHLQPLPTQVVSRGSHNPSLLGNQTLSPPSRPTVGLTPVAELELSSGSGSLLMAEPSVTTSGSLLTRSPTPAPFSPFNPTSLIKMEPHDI
How it was run: as §1

[15] = target: T9, ELK4 (Homo sapiens, UniProt P28324-2 1-405); conditions: protein: recombinant; tags: N-terminal GST; dsDNA, one strand shown
T9 sequence: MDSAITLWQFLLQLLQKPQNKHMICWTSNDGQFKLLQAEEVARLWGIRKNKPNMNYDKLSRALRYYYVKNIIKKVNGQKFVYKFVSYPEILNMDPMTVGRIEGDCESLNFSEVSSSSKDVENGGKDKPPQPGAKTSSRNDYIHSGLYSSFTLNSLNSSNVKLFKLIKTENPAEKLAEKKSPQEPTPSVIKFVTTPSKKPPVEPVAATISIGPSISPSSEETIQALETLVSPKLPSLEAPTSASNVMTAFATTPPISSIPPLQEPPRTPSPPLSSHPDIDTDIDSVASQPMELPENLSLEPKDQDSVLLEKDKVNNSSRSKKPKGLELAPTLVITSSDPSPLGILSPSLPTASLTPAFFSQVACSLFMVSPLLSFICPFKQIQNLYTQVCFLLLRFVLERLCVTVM
How it was run: as §1

[16] = target: T10, ETV2 (Homo sapiens, UniProt O00321 1-342); conditions: protein: recombinant; tags: N-terminal GST; dsDNA, one strand shown
T10 sequence: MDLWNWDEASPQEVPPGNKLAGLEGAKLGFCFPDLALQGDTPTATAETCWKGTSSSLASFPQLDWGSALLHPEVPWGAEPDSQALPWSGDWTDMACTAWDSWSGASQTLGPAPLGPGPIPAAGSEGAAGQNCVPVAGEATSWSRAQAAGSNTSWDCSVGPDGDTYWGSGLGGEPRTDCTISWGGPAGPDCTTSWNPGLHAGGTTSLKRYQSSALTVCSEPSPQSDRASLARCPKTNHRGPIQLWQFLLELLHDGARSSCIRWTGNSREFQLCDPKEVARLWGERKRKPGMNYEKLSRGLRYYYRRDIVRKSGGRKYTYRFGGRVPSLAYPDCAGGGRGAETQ
How it was run: as §1

[17] = target: T11, ELF3 (Homo sapiens, UniProt P78545 1-371); conditions: protein: recombinant; tags: N-terminal GST; dsDNA, one strand shown
T11 sequence: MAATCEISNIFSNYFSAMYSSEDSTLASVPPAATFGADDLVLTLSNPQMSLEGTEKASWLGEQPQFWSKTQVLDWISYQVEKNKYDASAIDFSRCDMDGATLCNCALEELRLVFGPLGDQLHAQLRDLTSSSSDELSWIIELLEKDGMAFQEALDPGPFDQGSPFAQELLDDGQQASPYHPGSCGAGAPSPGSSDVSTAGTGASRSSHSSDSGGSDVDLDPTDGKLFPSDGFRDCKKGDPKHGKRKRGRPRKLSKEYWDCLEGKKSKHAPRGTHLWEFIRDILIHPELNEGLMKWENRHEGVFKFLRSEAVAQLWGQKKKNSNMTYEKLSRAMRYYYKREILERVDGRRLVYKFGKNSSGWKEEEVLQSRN
How it was run: as §1

[18] = target: CRX (Homo sapiens, UniProt O43186 1-299); conditions: protein: recombinant; tags: N-terminal GST; dsDNA, one strand shown
CRX, sequence (O43186 whole entry): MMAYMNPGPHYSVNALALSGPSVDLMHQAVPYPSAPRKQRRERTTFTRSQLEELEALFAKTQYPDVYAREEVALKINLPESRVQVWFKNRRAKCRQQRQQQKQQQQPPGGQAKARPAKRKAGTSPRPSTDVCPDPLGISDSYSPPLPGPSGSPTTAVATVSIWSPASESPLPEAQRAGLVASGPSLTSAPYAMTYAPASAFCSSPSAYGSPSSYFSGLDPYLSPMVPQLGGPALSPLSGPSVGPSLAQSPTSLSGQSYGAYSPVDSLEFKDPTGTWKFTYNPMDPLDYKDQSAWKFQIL
How it was run: as §1

[19] = target: ETV1 (Homo sapiens, UniProt P50549 1-477); conditions: protein: recombinant; tags: N-terminal GST; dsDNA, one strand shown
ETV1, sequence (P50549 whole entry): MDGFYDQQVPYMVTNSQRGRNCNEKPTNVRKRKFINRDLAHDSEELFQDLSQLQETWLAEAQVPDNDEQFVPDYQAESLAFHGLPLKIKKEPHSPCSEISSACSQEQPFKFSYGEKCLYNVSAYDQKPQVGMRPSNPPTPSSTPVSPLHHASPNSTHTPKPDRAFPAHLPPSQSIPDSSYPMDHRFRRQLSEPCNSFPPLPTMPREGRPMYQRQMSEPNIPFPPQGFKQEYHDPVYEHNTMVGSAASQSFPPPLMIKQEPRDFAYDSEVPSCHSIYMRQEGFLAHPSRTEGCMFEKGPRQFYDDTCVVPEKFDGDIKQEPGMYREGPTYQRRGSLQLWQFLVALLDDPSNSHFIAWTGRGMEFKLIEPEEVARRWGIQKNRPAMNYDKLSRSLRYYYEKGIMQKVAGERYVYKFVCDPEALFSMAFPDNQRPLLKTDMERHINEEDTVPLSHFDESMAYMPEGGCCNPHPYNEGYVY
How it was run: as §1

CTCTCA
binding signal [1]: 1.49 fold enrichment (6-mer frequency, TF over GST control)
binding signal [2]: 1.47 fold enrichment (6-mer frequency, TF over GST control)
binding signal [3]: 1.52 fold enrichment (6-mer frequency, TF over GST control)
binding signal [4]: 1.36 fold enrichment (6-mer frequency, TF over GST control)
binding signal [5]: 1.38 fold enrichment (6-mer frequency, TF over GST control)
binding signal [6]: 1.36 fold enrichment (6-mer frequency, TF over GST control)
binding signal [7]: 1.38 fold enrichment (6-mer frequency, TF over GST control)
binding signal [8]: 1.44 fold enrichment (6-mer frequency, TF over GST control)
binding signal [9]: 1.57 fold enrichment (6-mer frequency, TF over GST control)
binding signal [10]: 1.44 fold enrichment (6-mer frequency, TF over GST control)
binding signal [11]: 1.35 fold enrichment (6-mer frequency, TF over GST control)
binding signal [12]: 1.2 fold enrichment (6-mer frequency, TF over GST control)
binding signal [13]: 1.21 fold enrichment (6-mer frequency, TF over GST control)
binding signal [14]: 1.42 fold enrichment (6-mer frequency, TF over GST control)
binding signal [15]: 1.45 fold enrichment (6-mer frequency, TF over GST control)
binding signal [16]: 1.33 fold enrichment (6-mer frequency, TF over GST control)
binding signal [17]: 1.47 fold enrichment (6-mer frequency, TF over GST control)
binding signal [18]: 1.24 fold enrichment (6-mer frequency, TF over GST control)
binding signal [19]: 1.51 fold enrichment (6-mer frequency, TF over GST control)
